# Screens: PubChem, National Center for Advancing Translational Sciences (NCATS)
# TDP1 cell CPT – DT40-hTDP1 cell growth loss with CPT | chicken DT40 Tdp1-/-;hTDP1 cells + 20 nM CPT, ATP luminescence, 48 h | Potency, µM (titrated, usually from 46.2 µM), without a hit: top-dose activity change, negative = growth inhibition, most hits filed as inhibitors | actives 12% (n = 420,000); further: potency means the concentration at half of the fitted maximal effect; nearly all actives have a fitted effect of over 55% in size
#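 Chicken DT40 Tdp1-/- cells stably complemented with human TDP1 were seeded at 400 cells/well in medium containing 20 nM camptothecin, exposed to pin-transferred compounds, and grown at 37 °C for at least 48 hr. Viability was read as ATP luminescence.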
# IL-1B inflam inh – inhibitors of inflammasome signaling (IL-1 beta secretion). THP-1 LPS/ATP IL-1B secretion, AlphaLISA, 16 h; hits give low values. activity change, % at 57.5 µM. actives 4.7% (n = 360,000). AID 743279; in the data active means activity change below about -50%; inconclusive means mostly about -30% to -49%
#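 Secreted IL-1B measured by AlphaLISA bead assay after 16 h compound exposure of THP-1 cells; compounds (final up to 57.5 uM) added 1 h before LPS (250 ng/mL) and ATP (1.25 mM) stimulation; lower signal means less secretion.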
# TDP1 cell noCPT – qHTS for Inhibitors of human tyrosyl-DNA phosphodiesterase 1 (TDP1): qHTS in cells in absence of CPT. DT40 Tdp1-/- hTDP1 cells, no CPT, ATP luminescence, 48 h. Potency, µM (doses to about 46.2 µM), without a hit: top-dose activity change, negative = growth inhibition, hits mostly inhibitors. actives 15% (n = 420,000); further: potency means the concentration at half of the fitted maximal effect; nearly all actives have a fitted effect of over 55% in size
#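 Growth of hTDP1-complemented DT40 Tdp1-knockout cells is measured by ATP luminescence after at least 48 hr compound exposure at 37 °C, with DMSO substituting for the 20 nM CPT used in the parallel screen.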
# HT1080 IDH1KD tx – HT-1080 IDH1 knockdown cell toxicity (counter line); Potency, µM (series often up to 46.1 µM), for inactives: top-dose activity, negative = toxicity, most hits filed as cytotoxic; AID 686971; HT-1080 IDH1 knockdown viability, ATP luminescence, 48 h; actives 2% (n = 360,000);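 further: potency means the concentration at half of the fitted maximal effect; 0% = DMSO wells and -100% = cell-free medium wells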
#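 IDH1KD HT-1080 cells, 750/well, RPMI + 5% FBS; compound pinned after 2 h settling; 48 h, 37 °C; CellTiter-Glo luminescence; % activity normalised to DMSO and no-cell wells; curves fitted, classed by r2 and efficacy.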
# HT1080-NT tox – kills 2HG-producing HT-1080-NT fibrosarcoma cells; HT-1080-NT fibrosarcoma viability, CellTiter-Glo ATP luminescence, 48 h; Potency, µM (titrated, usually from 46.1 µM), without a hit: top-dose activity, negative = less viability, actives largely listed as cytotoxic; actives 1.6% (n = 360,000); AID 686970;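 further: NT is the 2HG producing partner of a matched IDH1 knockdown line; potency means the concentration at half of the fitted maximal effect; 0% = DMSO-treated cells and -100% = media-only wells without cells; nearly all actives have a fitted effect of over 55% in size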
#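 HT-1080-NT fibrosarcoma cells (2HG-overproducing), 750 cells/well in RPMI with 5% FBS, dosed after 2 h and incubated 48 h at 37C. CellTiter-Glo luminescence normalized to DMSO and no-cell wells; concentration-response curves fitted and classed.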
# 12-LOX inh – inhibitors of human 12S-lipoxygenase ALOX12; P18054; purified 12hLO, xylenol orange hydroperoxide absorbance; Potency, µM (top dose mostly 108 µM), without a hit: top-dose activity change, negative = inhibition, actives largely listed as inhibitors; actives 1.1% (n = 580,000); AID 1671190; further: potency means the concentration at half of the fitted maximal effect
# Target sequence (P18054 whole entry, looked up): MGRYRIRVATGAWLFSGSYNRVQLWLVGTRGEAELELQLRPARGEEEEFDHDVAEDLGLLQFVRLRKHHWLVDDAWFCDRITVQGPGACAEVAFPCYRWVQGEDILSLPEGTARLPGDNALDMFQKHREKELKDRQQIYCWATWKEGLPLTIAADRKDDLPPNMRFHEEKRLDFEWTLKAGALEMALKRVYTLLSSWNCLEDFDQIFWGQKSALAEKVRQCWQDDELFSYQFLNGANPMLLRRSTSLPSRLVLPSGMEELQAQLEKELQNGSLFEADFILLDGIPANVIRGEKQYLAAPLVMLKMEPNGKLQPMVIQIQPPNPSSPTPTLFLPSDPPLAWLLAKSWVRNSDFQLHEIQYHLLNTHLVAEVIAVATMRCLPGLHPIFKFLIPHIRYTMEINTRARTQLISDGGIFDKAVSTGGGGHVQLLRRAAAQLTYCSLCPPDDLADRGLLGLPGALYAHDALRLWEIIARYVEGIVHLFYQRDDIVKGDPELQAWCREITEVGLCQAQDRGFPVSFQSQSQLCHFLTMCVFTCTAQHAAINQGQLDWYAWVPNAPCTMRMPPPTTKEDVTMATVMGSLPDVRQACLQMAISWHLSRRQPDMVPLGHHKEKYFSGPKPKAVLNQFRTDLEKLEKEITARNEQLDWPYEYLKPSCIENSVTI
#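 Purified human 12hLO (150 nM final) in 25 mM Hepes, 0.01% Triton X-100, pH 7.0 was preincubated 15 min at room temperature with compound. Then 40 uM arachidonic acid was added, 30 min. Hydroperoxide was read by Fe-XO absorbance ratio 573/405 nm.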
# * = called active by the depositor; ? = inconclusive; . = no result given; [ ] = another dose, or the depositor's remark. Many of the other results were omitted from the sample, so hits are more common in it than they were. Unless noted, the call rests on the fitted dose curve; in most records, active means well fitted curve in the direction sought with a large enough effect; inconclusive means small, poorly fitted or top-dose-only effect, or another doubt; inactive means no such curve, though single readings can be large; an effect the other way counts as inactive or inconclusive. Unless noted, on the % scale 0 is the no-effect control and ±100 the full control effect.
SMILES,TDP1 cell CPT,IL-1B inflam inh,TDP1 cell noCPT,HT1080 IDH1KD tx,HT1080-NT tox,12-LOX inh
C[C@@H](O)CCCCn1c(=O)c2c(ncn2C)n(C)c1=O,.,.,.,.,.,1%
O=C(CCS(=O)(=O)c1nc(-c2ccc3c(c2)OCO3)cc(C(F)(F)F)n1)Nc1ccc(F)cc1F,?,.,21µM*,.,.,?
CCCCOc1ccc(C(O)C(CN2CCCCC2)c2ccccc2)cc1 (stereo unspecified),23µM*,?,23µM*,-13%,-14%,?
O=C(NCc1ccccc1)NC[C@H]1Cn2c(-c3ccc4c(c3)OCO4)cnc2CO1,.,.,.,.,.,46%[176 µM]
Cc1ccc(N(C(=O)c2ccc(C(C)(C)C)cc2)C2C=CS(=O)(=O)C2)cc1Cl (stereo unspecified),.,.,.,.,.,-19%
O=C(Nc1nc(-c2ccccn2)cs1)C1CC(=O)N(c2ccc3c(c2)OCCO3)C1 (stereo unspecified),26µM*,23,16µM*,-11%,-17%,7%
Oc1ccccc1C1C=C(c2ccc3c(c2)OCO3)NC(c2cccc(Cl)c2)N1 (stereo unspecified),?,.,13µM*,.,.,.
Cc1ccc(C)c(Cn2c3ccccc3c3cnn(CC(=O)N4CCCCC4)c(=O)c32)c1,?,.,-3%,.,.,-24%
Nc1ncn([C@H]2C[C@H](O)[C@@H](CO)O2)c(=O)n1,0.041µM*,4,0.1µM*,5%,1%,?
Cc1cccc(-c2nc(CN3CCCC(C(=O)NC4CCCC4)C3)c(C)o2)c1 (stereo unspecified),?,-24,12µM*,?,?,-2%
CC(C)(C)OC(=O)CNC(=O)c1[nH]cnc1C(=O)NC(c1ccccc1)c1ccccc1,23µM*,?,?,-5%,-15%,-2%
COc1ccc(C)cc1NC(=O)Cn1nc(C(=O)O)c2ccccc2c1=O,.,.,.,.,.,13%
Cc1cc(C)c(S(=O)(=O)N2CCCC2c2nc3ccccc3[nH]2)c(C)c1 (stereo unspecified),.,.,.,.,.,13%
Cc1ccc2c(c1)C1CN(C)CCC1N2Sc1ccccc1[N+](=O)[O-] (stereo unspecified),?,-89*,16µM*,?,16µM*,?
COc1cccc(-c2csc(N3CCN(C(=O)Nc4ccccc4Cl)CC3)n2)c1,?,-26,?,1%,4%,428%
Cc1nn(-c2ccccc2)c2sc(C(=O)Nc3cccc(O)c3)cc12,?,.,23µM*,.,.,?
Cc1ccc(-n2c(SCC(=O)NCc3ccccc3)nc3n[nH]c(C)c3c2=N)cc1Cl,4.1µM*,.,2.3µM*,.,.,-12%
COc1ccccc1-c1nc2nccc(-c3ccc4c(c3)OCCCO4)n2n1,.,.,.,.,.,28%
O=[N+]([O-])c1cccc(S(=O)(=O)c2ccc(N3CCCCC3)c([N+](=O)[O-])c2)c1,?,-15,26µM*,-24%,-12%,-3%
COc1cc2c(cc1OC)CN(C(=O)CN1CCN(S(=O)(=O)c3ccc(C)c(C)c3)CC1)CC2,23µM*,-14,13µM*,-20%,-12%,?
Cc1nc(-c2cccc(N3CC(C(=O)NC4CCCCCCC4)CC3=O)c2)no1 (stereo unspecified),.,.,.,.,.,30%
Cc1c(CCOC(=O)C23CC4CC(CC(C4)C2)C3)sc[n+]1CC#N,3.3µM*,-102*,5.2µM*,?,?,-30%
CCC(C)(C)N1CC(=O)N(Cc2ccccc2)C(c2ccc(OC)cc2)C1=O (stereo unspecified),9.2µM*,-8,18µM*,2%,1%,0%
CCOc1ccccc1NC(=O)C1CCN(S(=O)(=O)c2c(C)noc2/C=C/c2ccco2)CC1,?,.,18µM*,.,.,?
Cn1cc(CN2CCCC(C(=O)c3cc(F)ccc3F)C2)c2ccccc21 (stereo unspecified),?,-71*,16µM*,?,?,-17%
SMILES,TDP1 cell CPT,IL-1B inflam inh,TDP1 cell noCPT,HT1080 IDH1KD tx,HT1080-NT tox,12-LOX inh
CCN(CC)c1ccc(/C=N/NC(=O)C(O)c2ccccc2)cc1 (stereo unspecified),-6%,-16,-13%,-13%,-28%,37%
COc1cccc(CNC(=O)CC2=C3CCCCC3NC2=O)c1OC (stereo unspecified),.,.,.,.,.,14%
O=C(/C=C/c1cccc([N+](=O)[O-])c1)c1ccc2ccccc2c1,.,.,.,.,.,0%
CCNC(=S)NS(=O)(=O)c1ccc(CC)cc1,-7%,-2,-6%,-1%,0%,6.3µM*
CO[C@H]1C=CO[C@@]2(C)Oc3c(C)c(O)c4c(O)c(c(/C=N/N5CCN(C6CCCC6)CC5)c(O)c4c3C2=O)NC(=O)/C(C)=C\C=C[C@H](C)[C@H](O)[C@@H](C)[C@@H](O)[C@@H](C)[C@H](OC(C)=O)[C@@H]1C,4.7µM*,.,2.7µM*,.,.,.
Cc1ccc2nc(NCc3ccccc3)c(C#N)cc2c1,2%,30,0%,13%,14%,-10%
COCC(=O)Nc1nnc(COc2ccc(Cl)cc2)s1,-9%,-1,-10%,-12%,-11%,-1%
O=C1/C(=C/c2cccc(F)c2)C(c2ccccc2)Oc2ccccc21 (stereo unspecified),.,.,.,.,.,-2%
COc1ccc(Cl)cc1Nc1nc2ccc(C)cc2n2cnnc12,23µM*,60,15µM*,19%,14%,2%
CC(=O)c1c(Cl)nc2ccccc2c1-c1ccccc1,.,.,.,.,.,-45%
COc1cccc(CN2C[C@@H](CO)[C@H](NC(=O)C3CCC3)C2)n1,.,.,.,.,.,75%
O=C(CSc1nnc(-c2c[nH]c3ccccc23)o1)N1c2ccccc2CCc2ccccc21,16µM*,-68*,16µM*,2%[9.24 µM],?,7%[57.4 µM]
